Among all 310,000 compounds or so, about 18,000 (5.8%) were called active. Another 22% or so got no clear call; they are omitted. The call rests on the fitted dose curve; in most records, active means well fitted inhibition curve with a large enough effect; inconclusive means small, poorly fitted or top-dose-only effect, or another doubt; inactive means no such curve, though single readings can be large or run the other way. Shown is part of a subset that was picked to be rich in actives.
Experiment: Primary qHTS for delayed death inhibitors of the malarial parasite plastid, 48 hour incubation
Conditions: P. falciparum luciferase growth in erythrocytes; series mostly up to 28.7 µM; activity change, negative = inhibition: at the top concentration
Method in brief: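 Growth was read as firefly luciferase luminescence after a 48 h, 37 C, 5% CO2 exposure of compounds to reporter-bearing P. falciparum cultures (0.1% parasitemia, 2% hematocrit final) in Albumax-supplemented RPMI 1640.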
On the % scale 0 is the no-effect control and ±100 the full control effect; potency means the concentration at half of the fitted maximal effect.

| Compound | activity change, negative = inhibition | Potency |
| --- | --- | --- |
| CC1(c2ccc(Cl)cc2Cl)NC(=O)N(CC(=O)Nc2cccnc2Cl)C1=O (configuration not stated) | -27.2% (inactive) |  |
| C[n+]1ccc(C(=O)NCc2ccccc2)cc1 | 18.5% (inactive) |  |
| CCc1noc(C)c1C(=O)NNC(=O)c1ccc(F)cc1 | -2.99% (inactive) |  |
| CC(C)CCN1CCC(C)(NC(=O)c2ccccc2)C1=O (configuration not stated) | 0% (inactive) |  |
| COc1ccc(C(=O)NC2CCN(C(=O)Nc3ccc(F)cc3)CC2)cc1 | -0.699% (inactive) |  |
| CCc1cccc(NC(=O)COC(=O)c2cc(=O)c3ccccc3o2)c1 | 22.4% (inactive) |  |
| c1ccc(-n2ncc3c(N4CCCC4)ncnc32)cc1 | 9.64% (inactive) |  |
| Cc1cc(C)c(S(=O)(=O)c2ccc(F)cc2C)c(=O)[nH]1 | -15.1% (inactive) |  |
| Nc1ccccc1SC(C[N+](=O)[O-])c1ccccc1 (configuration not stated) |  | 4.15 µM (active) |
| O=C(c1ccccc1)c1ccc(OCC(O)CN2CCCC2)cc1 (configuration not stated) | 4.24% (inactive) |  |
| CCn1c(SCc2ccccc2)nc2cc(OC)c(OC)cc2c1=O |  | 10.4 µM (active) |
| Cn1nc(C(F)(F)F)c(C(=O)Nc2cccc(C(F)(F)F)c2)c1SCc1ccc(Cl)cc1 |  | 1.85 µM (active) |
| COc1ccc(S(=O)(=O)N2CCN(C(=O)N(C)C)C2C)cc1 (configuration not stated) | 3.85% (inactive) |  |
| COc1cccc(NC(=O)N2CCC(NC(=O)C(Cc3cccc(C)c3)NC(C)=O)CC2)c1 (configuration not stated) | -8.06% (inactive) |  |
| O=c1cc(Cl)c2ccccc2n1-c1ccccc1 | -0.654% [at 0.00184 µM] (inactive) |  |
| COc1ccccc1C(=O)NCCC(=O)N(C)Cc1cccnc1 | -25.2% (inactive) |  |
| CS(=O)(=O)c1ccc(C(=O)OCC(=O)NNC(=O)COc2ccc(Cl)cc2)cc1 | 11.1% (inactive) |  |
| Cc1cccc(C)c1OCCN1CCOCC1 | 12.2% (inactive) |  |
| O=C(Nc1ccc(NC(=O)c2ccccc2F)cc1)c1ccccc1F | 23.2% (inactive) |  |
| COc1ccc(/C=C/C(=O)c2ccc(NS(=O)(=O)c3ccc(C)cc3)cc2)cc1O |  | 14.7 µM (active) |
| CC(=O)Oc1ccc(-c2nc3c(C)cccc3c(=O)o2)cc1 | -7.88% (inactive) |  |
| CC1CCCC(NC(=O)c2cc(S(=O)(=O)N3CCCCC3)ccc2Cl)C1C (configuration not stated) |  | 13.1 µM (active) |
| CCOC(=O)CC1COCCN1C(=O)c1cc(COc2ccc(F)c(F)c2)on1 (configuration not stated) | -0.834% (inactive) |  |

| Compound | activity change, negative = inhibition | Potency |
| --- | --- | --- |
| NC(=O)CSc1nnc(NC(=O)c2ccc(Br)o2)s1 | 34.6% (inactive) |  |
| O=C(C1CCC(=O)N(C2CC2)C1)N1CCN(c2ccc(Cl)cc2)CC1 (configuration not stated) | -14.5% (inactive) |  |
| NC(=O)c1c(NC(=O)c2ccccc2)sc2c1CCCC2 | 225% (inactive) |  |
| O=C(Cc1ccc(Br)cc1)NCCN1CCOCC1 | 5.97% [at 0.00184 µM] (inactive) |  |
| Cc1cccc(NS(=O)(=O)c2ccc([N+](=O)[O-])cc2)n1 | -2.21% (inactive) |  |
| CCc1ccc(NC(=O)Cn2nnc(C(=O)NCc3ccc4c(c3)OCO4)c2N)cc1 | 26.2% (inactive) |  |
| O=C(Nn1cc(C(=O)N2CCN(c3ccccc3F)CC2)c2ccccc2c1=O)c1cnccn1 |  | 10.4 µM (active) |
| CCOC(=O)Cc1csc(SCC(=O)Nc2ccc(C)cc2F)n1 | 1.53% (inactive) |  |
| O=C(NNC(=S)NCc1ccccc1)c1ccc(OC(F)F)cc1 | 6.83% (inactive) |  |
| CCCn1nnnc1NCc1ccc(OC)cc1 | 54.3% (inactive) |  |
| COc1cc(Br)c(-c2sc(Nc3ccccc3)n[n+]2-c2ccccc2)cc1OC | 2.26% (inactive) |  |
| CC(C)C(=O)NC(NC(=S)NC1CCS(=O)(=O)C1)C(Cl)(Cl)Cl (configuration not stated) |  | 7.38 µM (active) |
| O=C(N[C@@H](Cc1ccccc1)C(=O)OCc1ccccc1)c1nc[nH]c1C(=O)N[C@@H](Cc1ccccc1)C(=O)OCc1ccccc1 | 25.2% (inactive) |  |
| CCOC(=O)c1ccccc1NS(=O)(=O)c1ccc(OC)cc1 | -12.7% (inactive) |  |
| Cc1ccc(N(CC(=O)Nc2cc(C)cc(C)c2)S(=O)(=O)c2cccc3nonc23)cc1 | -5.21% (inactive) |  |
| CC(C)n1ncc2c(C(=O)NCc3ccccc3CN(C)C)cc(C3CC3)nc21 |  | 11.7 µM (active) |
| Cc1c(CN2CCC(CO)(CCOc3ccccc3)CC2)[nH]c2ccc(Cl)cc12 |  | 3.7 µM (active) |
| CCCCN(C(=O)c1ccc(C)o1)c1c(N)n(CCCC)c(=O)[nH]c1=O | 29.6% (inactive) |  |
| CC(=O)c1ccc(S(=O)(=O)NCCC(=O)N2CCN(c3ccccn3)CC2)cc1 | -21.6% (inactive) |  |
| O=C(COC(=O)/C=C/c1ccc(OC(F)F)cc1)NC1CCCCC1 | -13.5% (inactive) |  |
| CCNC(=S)N(CCN(CC)CC)Cc1cc2cc3c(cc2[nH]c1=O)OCCO3 | -16.8% (inactive) |  |
| CCCCN1C(=O)/C(=C2/Sc3ccc(Cl)cc3N2CC)SC1=S | -9.17% (inactive) |  |
| FC(F)(F)c1cnc(Oc2ccccc2-c2nnc(-c3ccc(Cl)cc3)o2)c(Cl)c1 |  | 4.15 µM (active) |

| Compound | activity change, negative = inhibition | Potency |
| --- | --- | --- |
| CC(C)(C)C(=O)CSc1ccc(S(=O)(=O)N2CCCC2)cn1 | -9.44% (inactive) |  |
| COCCN(C(=O)CCC(=O)Nc1nccs1)C(C(=O)NCCC(C)C)c1ccc(F)cc1 (configuration not stated) | -3.76% (inactive) |  |
| N#C/C(=C(/O)Cc1cccc2ccccc12)c1nc2ccccc2s1 | 1.6% (inactive) |  |
| O=c1onc(-c2cccs2)n1Cc1ccccc1 | -11.5% (inactive) |  |
| Cc1ccc(NS(=O)(=O)c2ccc(C(=O)NCCCN3CCOCC3)cc2)cc1 | 4.35% (inactive) |  |
| COc1cc(C(=O)NCC(=O)N2CC=C(c3ccccc3)CC2)cc(OC)c1OC | -16.5% (inactive) |  |
| COc1ccc(OC)c(NC(=O)c2sc3nc(C)cc(C)c3c2N)c1 | 2.23% (inactive) |  |
| O=C(CN1CCOCC1)Nc1ccccc1 | 12.8% (inactive) |  |
| C[N+](C)(C)CCNC(=O)c1cc[n+](Cc2ccccc2)c(/C=N/O)c1 | -1.42% (inactive) |  |
| COc1ccc(C(=O)NC(=S)N2CCNC(=O)C2CC(=O)OC(C)C)cc1 (configuration not stated) | 12.5% (inactive) |  |
| O=C(CCCCCn1c(=O)[nH]c2ccccc2c1=O)NCCc1c[nH]c2ccccc12 |  | 8.28 µM (active) |
| O=C(Nc1ccccc1)c1ccco1 | 60.9% (inactive) |  |
| COc1cc(OC)cc(-c2c(-c3ccc(F)cc3)c3cc(-c4ccc5cc[nH]c5c4)ccc3n2C)c1 |  | 5.22 µM (active) |
| COc1ccc(C(=O)n2nc(C)c(Br)c2C)cc1OC | 43.6% (inactive) |  |
| CCn1c2ccccc2c2cc(NC(=O)C/C(C)=N/NC(=O)c3ccccc3N)ccc21 |  | 11.7 µM (active) |
| Cn1c(SCc2ccc(F)cc2)nnc1-c1ccncc1 | -20.5% (inactive) |  |
| COc1ccc(C(=O)N2CCCN(C)CC2)c(OC)c1 | -12.5% (inactive) |  |
| COc1ccccc1C(c1nnnn1C(C)(C)C)N1CCN(Cc2ccccc2)CC1 (configuration not stated) |  | 13.1 µM (active) |
| c1ccc2sc(SNC3CCCCC3)nc2c1 | 0.0777% (inactive) |  |
| Cc1[nH]c(C)c(S(=O)(=O)N2CCN(c3cccc(C(F)(F)F)c3)CC2)c1C(=O)N1CCCC1 | 0.0799% (inactive) |  |
| Cc1cccc(-c2c(NC(=O)c3ccco3)oc3ccc(Cl)cc3c2=O)c1 | 26.5% (inactive) |  |
